The source of these data is PubChem BioAssay (NCI).

Holding throughout (assay): NCI-60 one-dose screen, 48 h (100 = growth as untreated, 0 = no growth, -100 = all killed)
What all share (settings): 10 µM

Test [1] has as its system T-47D breast.
The subject of test [2] is BT-549 breast.
In test [3] the test system is MDA-MB-435 melanoma.
Test [4] concerns SW-620 colon.
Test [5] has as its system MCF7 breast.
Test [6] concerns HCT-116 colon.
For test [7], the system named is HCC-2998 colon.
Test [8] has as its system KM12 colon.

Compounds without any hit were thinned out: in the full panel of roughly 83,000, 20% have a hit.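 In brief: 96-well plates, 48 h treatment, single concentration, percent growth endpoint.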 A number with no mark means an inactive call. Active and inactive are the calls of the source. Rule for the calls: active = growth percent below 10; inactive = the rest.

For `CC(C)c1ccc(C(C)C(=O)N(CC2=C(C(C)c3ccccn3)c3ccccc3C2)C(C)C)cc1` (stereo not drawn), the growth in test [1] is 13.3%; in test [2] it was 69.6%; in test [3], 44.1%; in test [4], 31.3%; in test [5] it was 19.9%; in test [6] it was 11.1%. For the same compound, the growth in test [7] was 37.3%; in test [8], 37.5%.

With `Clc1nc2ccc(Br)cc2cc1-c1nc2ccccc2[nH]1`, the growth in test [1] was 104%; in test [2], 85.9%; in test [3], 102%; in test [4] it was 89.7%; in test [5] it was 42.5%; in test [6] it was 77.8%. Further, the growth in test [7] was 108%; in test [8], 90.7%.

As for `Cc1cccc(N=Cc2ccccc2O)c1C`, the growth in test [1] is 106%; in test [2] it was 90%; in test [3], 102%; in test [4], 112%; in test [5], 98.8%; in test [6], 106%. Further, the growth in test [7] was 104%; in test [8], 114%.

`CCOC(=O)c1cc(C(=O)c2ccc(OC)c(OC)c2)n2ccncc12`: the growth in test [1] was 78.8%; in test [2], 84.5%; in test [3] it was 104%; in test [4], 100%; in test [5], 79.6%; in test [6] it was 93.3%. Besides, the growth in test [7] and in test [8] was 101% each time.

For `C[C@@H](O)[C@H]1C(=O)N2C(C(=O)O)=C(SCCN=CN)C[C@H]12`, the growth in test [1] was -6.42% (active); in test [2] it was 18.9%; in test [3], -9.18% (active); in test [4] it was -0.331% (active); in test [5], -6.51% (active); in test [6], -24.8% (active). Moreover, the growth in test [7] was 0.878% (active); in test [8], 9.33% (active).

For `O=C(O)c1cc([N+](=O)[O-])ccc1Oc1ccccc1`, the growth is 106% in test [1]; 92.7% in test [2]; 94.1% in test [3]; 96.1% in test [4]; 99.3% in test [5]; 102% in test [6]. Moreover, the growth is 105% in test [7] and 98.2% in test [8].

Consider `O=C1C=C(Nc2cccc(Br)c2)c2ccccc2C1=O`, for which the growth is 102% in test [1]; 14.7% in test [2]; -25.2% (active) in test [3]; 29.7% in test [4]; 21% in test [5]; 52% in test [6]. For the same compound, the growth in test [7] was 75.5%; in test [8], 32.6%.

`COc1ccc(-c2nnc(SCC(=O)Nc3ccc(C(=O)/C=C/c4ccccc4)cc3)n2-c2ccccc2)cc1OC`: the growth is 72.9% in test [1]; 92.8% in test [2]; 86.1% in test [3]; 66.4% in test [4]; 36.4% in test [5]; 17% in test [6]. The growth is 110% in test [7] and 91.7% in test [8].

With `CCN(CC)CCOC(=O)c1cc(OCc2ccccc2)c(OCc2ccccc2)c(OCc2ccccc2)c1`, the growth in test [1] was 66.8%; in test [2], 86.8%; in test [3] it was 74.7%; in test [4], 19.7%; in test [5] it was 8.2% (active); in test [6], 24%. In addition, the growth in test [7] is 53.8%; in test [8] it was 40.7%.

Regarding `COc1cc(-c2nn(-c3cccc(NC(=O)CN4CCOCC4)c3)cc2-c2cccnc2)ccc1Cl`, the growth in test [1] is 72.2%; in test [2], 62.2%; in test [3] it was 6.77% (active); in test [4], 62.2%; in test [5], 62.4%; in test [6], 82.7%. In addition, the growth was 112% in test [7] and 71.9% in test [8].

As for `Cc1c(Cl)cccc1NC(=O)CCCl`, the growth in test [1] was 92.3%; in test [2], 99.7%; in test [3] it was 105%; in test [4], 106%; in test [5] it was 102%; in test [6], 89.4%. Moreover, the growth in test [7] was 99.1%; in test [8], 100%.

As for `O=C(Nc1ccc(OCc2nnc(-c3ccc(Cl)cc3)o2)c(F)c1)Nc1ccc(Cl)c(C(F)(F)F)c1`, the growth in test [1] is 4.57% (active); in test [2], -13.9% (active); in test [3] it was 8.01% (active); in test [4] it was 15.7%; in test [5], 3.17% (active); in test [6] it was 2.12% (active). Moreover, the growth in test [7] is 9.15% (active); in test [8], 3.14% (active).

As to `COc1ccc(C2=Cn3c(CCC(=O)c4nc5ccccc5[nH]4)nnc3SC2)cc1`, the growth was 81% in test [1]; 104% in test [2]; 90.3% in test [3]; 129% in test [4]; 84.6% in test [5]; 71.4% in test [6]. Also, the figures for the growth in test [7] and in test [8] were 127% and 98.6%, respectively.

In the case of `CCn1c(SCCc2ccccc2)nnc1-c1nn(-c2ccc(Cl)cc2Cl)c(-c2ccc(Cl)cc2)c1C`, the growth was 42.2% in test [1]; 93.4% in test [2]; 83.2% in test [3]; 83.3% in test [4]; 58.7% in test [5]; 39.1% in test [6]. In addition, the values for the growth in test [7] and in test [8] were 110% and 69.5%, respectively.

Turning to `COc1cc2cc(Oc3ccc(NC(=O)c4ccccc4)cc3)c(C)nc2cc1OC`, the growth in test [1] is 79.8%; in test [2], 82.3%; in test [3] it was 104%; in test [4], 109%; in test [5] it was 78.7%; in test [6], 87.1%. Moreover, the growth was 125% in test [7] and 94.5% in test [8].

Turning to `CCOC(=O)C1=CSC2=NC3=C(CCC/C3=C\c3ccc(Cl)cc3)C(c3ccc(Cl)cc3)N12` (stereo not drawn), the growth in test [1] was 77.4%; in test [2], 98.4%; in test [3] it was 79.1%; in test [4], 100%; in test [5], 31.3%; in test [6] it was 49.7%. Also, the growth is 101% in test [7] and 66.7% in test [8].
